Potency, outcome and max activation data for eight molecules are collected here from PubChem BioAssay (Tox21).

Where “and” joins values, the source holds several entries; their conditions need not be identical. Identical values can stand only once. Records with an inconclusive call do not appear. The source holds several records for some structures; these can differ, active in one and inactive in another. Calls of active or inactive are those of the source. Unless noted, the call rests on the fitted dose curve; in most records, active means well fitted curve in the direction sought with a large enough effect in the repeat runs; inconclusive means weak or mixed curves; inactive means no such curve, though single readings can be large; an effect the other way counts as inactive or inconclusive.

The nature of assay [1]: qHTS assay to identify small molecule agonists of the estrogen receptor alpha (ER-alpha) signaling pathway in the presence of an antagonist - cell viability counter screen (AID 1259386).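 Further: cells exposed to compounds for 22 h at 37 °C before the viability read; nearly all actives have a fitted effect of over 30% in size.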 Further: potency means the concentration at half of the fitted maximal effect. The procedure, abridged:
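Cell viability in VM7Luc4E2 cells (endogenous full-length ER-alpha) measured by CellTiter-Fluor fluorescence in the same wells as the luciferase screen. Cells pre-cultured 5 days in charcoal-stripped serum, then treated 22 h with compounds at 15 concentrations plus 10.0nM ICI-182,780.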
A general note: In qHTS, concentration-response curves come from the screen itself.

The target of assay [2] is Progesterone receptor (Homo sapiens) (UniProt P06401). In words: qHTS assay to identify small molecule agonists of the progesterone receptor (PR) signaling pathway (AID 1346784; calls by dose curve; further: nearly all actives have a fitted effect of over 30% in size; further: potency means the concentration at half of the fitted maximal effect). The procedure, abridged:
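The screen uses PR-UAS-bla HEK 293T cells in charcoal-stripped serum (2%). Compounds are applied for 16 hr at 37C after a 6 hr pre-incubation, and reporter activity is detected with a FRET beta-lactamase substrate after 2 hr at room temperature.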

For assay [3] the target is unchanged. Briefly: qHTS assay to identify small molecule antagonists of the progesterone receptor (PR) signaling pathway (AID 1346795; active means well fitted inhibition curve with a large enough effect in the signal ratio in the repeat runs, not every such curve was filed as active; the % refers to the signal ratio). The procedure, abridged: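 After 6 hr plating at 37C in 2% stripped-serum medium, PR-UAS-bla HEK293T cells got compounds, then 1 nM R5020. Sixteen hours later, LiveBLAzer substrate was applied for 2 hr at room temperature and fluorescence was recorded.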

Assay [4] in a line: qHTS assay to identify small molecule antagonists of the progesterone receptor (PR) signaling pathway - cell viability counter screen (AID 1346798). Further: series mostly up to about 92 µM; nearly all actives have a fitted effect of over 50% in size. The method, boiled down:
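Viability was determined by ATP-based luminescence (CellTiter-Glo) in PR-UAS-bla HEK293T cells cultured in 2% charcoal-stripped serum and incubated 16 hr with compounds under R5020 stimulation.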

Assay [5] can be described thus: qHTS assay to identify small molecule agonists of the progesterone receptor (PR) signaling pathway - cell viability counter screen (AID 1346799; calls by dose curve; further: nearly all actives have a fitted effect of over 45% in size; further: potency means the concentration at half of the fitted maximal effect). The method, boiled down: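 Viability was scored by ATP luminescence (CellTiter-Glo, 30 min, room temperature) in the same wells used for the reporter readout, after 16 hr compound exposure of PR-UAS-bla HEK293T cells.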

A short description of assay [6]: qHTS assay to identify small molecule agonists of the TGF-beta/Smad signaling pathway - cell viability counter screen (AID 1346829). Further: top concentration of the series differs between compounds; nearly all actives have a fitted effect of over 45% in size. The method, boiled down: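 Luminescence from CellTiter-Glo, read after a 30 min room-temperature incubation, gives cell viability of SBE-bla HEK 293T cells treated 5 hr with compounds at 37 C.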
The nature of assay [7]: qHTS assay to identify small molecule agonists of the TGF-beta/Smad signaling pathway (AID 1346859; active means well fitted activation curve with a large enough effect in the signal ratio in the repeat runs, not every such curve was filed as active; the % refers to the signal ratio; further: series mostly up to about 77 µM). The procedure, abridged: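 Dual-wavelength fluorescence (460/530 nm emission) quantified beta-lactamase expression under the Smad binding element in HEK 293T cells following 5 hr compound treatment at 37 C.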
Assay [8] deals with Thyrotropin-releasing hormone receptor (Homo sapiens) (UniProt P34981). In words: qHTS assay to identify small molecule agonists of the thyrotropin-releasing hormone receptor (TRHR) signaling pathway (AID 1346891; calls by dose curve; further: series mostly up to about 58 µM). The method, boiled down:
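Kinetic fluorescence (3 min, 1 s intervals) reported intracellular calcium after compound transfer onto TRHR-Hek293 cells pre-loaded with dye for 2 h at 37 °C.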

Assay [9] is described as follows: Human pregnane X receptor (PXR) small molecule agonists, qHTS cell viability counter screen (AID 1346977). Further: nearly all actives have a fitted effect of over 50% in size. The procedure, abridged: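 HepG2 cells stably carrying the PXR-Luc reporter are cultured with 5% charcoal-stripped FBS and treated with compounds for 24hr. CellTiter-Fluor is added at 23hr and fluorescence is read after 1hr.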
Assay [10] is described as follows: Caspase-3/7 induction in HepG2 cells by small molecules, qHTS assay (AID 1346978). Further: nearly all actives have a fitted effect of over 15% in size. The method, boiled down: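 Wild-type HepG2 cells, 2,000/well, settled 5 hr at 37 C and 5% CO2, then compound-treated for 17 hr; caspase-3/7 activity read by luminescent Caspase-Glo 3/7 after 30 min at room temperature.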
A short description of assay [11]: Caspase-3/7 induction in CHO-K1 cells by small molecules, qHTS cell viability counter screen (AID 1346979). Further: nearly all actives have a fitted effect of over 35% in size. Further: potency means the concentration at half of the fitted maximal effect. The procedure, abridged:
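Seeding: 1,500 CHO-K1 cells/well. Rest: 5hr, 37C. Treatment: compounds in DMSO, 16hr. Read: CellTiter-Fluor, 1hr, fluorescence.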

Assay [12] in a line: Caspase-3/7 induction in CHO-K1 cells by small molecules, qHTS assay (AID 1346980). Further: nearly all actives have a fitted effect of over 15% in size. The method, boiled down: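 Wild-type CHO-K1 cells exposed to compounds for 17hr at 37 C, 5% CO2. Caspase-3/7 activity then measured by Caspase-Glo 3/7 luminescence after 30min at room temperature.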
A short description of assay [13]: Caspase-3/7 induction in HepG2 cells by small molecules, qHTS cell viability counter screen (AID 1346981). Further: series mostly up to about 92 µM; nearly all actives have a fitted effect of over 30% in size. The procedure, abridged:
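Wild-type HepG2 cells, 2,000/well, settled 5 hr at 37 C, 5% CO2 before compound addition. Viability read by CellTiter-Fluor fluorescence, reagent added after 16 hr compound exposure, then 1 hr at 37C, in the same wells as the caspase read.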

The target of assay [14] is Nuclear receptor subfamily 1 group I member 2 (Homo sapiens) (UniProt O75469). In words: Human pregnane X receptor (PXR) small molecule agonists, qHTS assay (AID 1346982). Further: nearly all actives have a fitted effect of over 35% in size. Further: potency means the concentration at half of the fitted maximal effect. The method, boiled down: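 PXR-Luc HepG2 reporter cells (CYP3A4-driven luciferase) in 5% charcoal-stripped FBS medium, plated 5 h before compound addition, then treated 24 h at 37C. Luciferase read by ONE-Glo luminescence after 30 min at room temperature.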
Chain of Nuclear receptor subfamily 1 group I member 2 (Homo sapiens) (O75469 whole entry, looked up): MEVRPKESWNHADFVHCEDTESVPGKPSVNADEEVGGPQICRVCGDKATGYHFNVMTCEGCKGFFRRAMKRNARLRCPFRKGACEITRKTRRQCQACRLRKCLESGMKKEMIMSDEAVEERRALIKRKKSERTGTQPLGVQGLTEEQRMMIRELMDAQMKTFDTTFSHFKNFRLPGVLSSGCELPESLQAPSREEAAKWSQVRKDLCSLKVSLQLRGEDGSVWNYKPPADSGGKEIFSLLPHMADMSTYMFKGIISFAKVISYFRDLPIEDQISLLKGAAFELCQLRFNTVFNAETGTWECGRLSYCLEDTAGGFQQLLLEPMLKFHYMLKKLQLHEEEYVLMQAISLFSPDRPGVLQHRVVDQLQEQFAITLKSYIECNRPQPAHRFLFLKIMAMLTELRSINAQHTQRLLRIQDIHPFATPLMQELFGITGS

In assay [15] the target is Cytochrome P450 2D6 (Homo sapiens) (UniProt P10635). In words: Cytochrome P450 Family 2 Subfamily D Member 6 (CYP2D6) small molecule antagonists: luciferase reporter qHTS assay (AID 1671196). Further: nearly all actives have a fitted effect of over 50% in size. Further: potency means the concentration at half of the fitted maximal effect. The procedure, abridged: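 Cell-free P450-Glo system: CYP2D6 with proluciferin substrate was pre-incubated with compound for 10 min, then reacted with NADPH regeneration for 1 h at room temperature. Luciferin product was detected after 20 min, and data were reported as relative luminescence units.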
Chain of Cytochrome P450 2D6 (Homo sapiens) (P10635 whole entry, looked up): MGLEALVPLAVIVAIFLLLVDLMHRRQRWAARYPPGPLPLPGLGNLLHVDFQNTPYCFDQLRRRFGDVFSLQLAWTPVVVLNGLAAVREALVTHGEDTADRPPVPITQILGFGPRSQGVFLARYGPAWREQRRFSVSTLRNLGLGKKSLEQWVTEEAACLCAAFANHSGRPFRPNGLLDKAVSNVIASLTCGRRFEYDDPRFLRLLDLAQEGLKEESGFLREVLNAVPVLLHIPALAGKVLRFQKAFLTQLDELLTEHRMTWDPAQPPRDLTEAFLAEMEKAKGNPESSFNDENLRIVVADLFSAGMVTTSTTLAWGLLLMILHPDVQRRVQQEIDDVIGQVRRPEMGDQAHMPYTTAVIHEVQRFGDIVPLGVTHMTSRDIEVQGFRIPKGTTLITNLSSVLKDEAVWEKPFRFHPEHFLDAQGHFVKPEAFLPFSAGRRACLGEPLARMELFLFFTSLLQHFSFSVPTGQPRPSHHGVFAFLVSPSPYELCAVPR
For orientation: Reporter assays use an easily measured gene product as a stand-in for the process of interest.

A short description of assay [16]: qHTS assay to identify small molecule antagonists of the TGF-beta/Smad signaling pathway - cell viability counter screen (AID 1346824). Further: nearly all actives have a fitted effect of over 50% in size. The procedure, abridged: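 SBE-bla HEK 293T cells, incubated overnight, then compound plus 0.25 ng/mL TGF-beta1 (stock added) for 5 hr at 37 C. Viability was read in the same wells by CellTiter-Glo luminescence after 30 min at room temperature.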

In assay [17] the target is Thyrotropin-releasing hormone receptor (Homo sapiens) (UniProt P34981). Briefly: qHTS assay to identify small molecule antagonists of the thyrotropin-releasing hormone receptor (TRHR) signaling pathway (AID 1346877; active means well fitted inhibition curve with a large enough effect in the repeat runs, not every such curve was filed as active; further: series mostly up to about 51 µM). The procedure, abridged:
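TRHR-expressing HEK293 cells loaded with calcium dye for 2 h at 37 C; compounds pre-incubated 5 min at room temperature before TRH challenge at 1 nM final. Intracellular calcium fluorescence read kinetically for 3 min; 15 concentrations in triplicate.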

Assay [18] concerns the target Nuclear receptor subfamily 1 group I member 2 (Rattus norvegicus) (UniProt Q9R1A7). Briefly: Rat pregnane X receptor (rPXR) activation by small molecules, qHTS assay (AID 1346983). Further: nearly all actives have a fitted effect of over 20% in size. The following applies: rPXR luciferase reporter cells, One-Glo luminescence, 24 h; max activation: stronger effect = higher value. The procedure, abridged: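 Cell-based rPXR activation assay: rPXR cells, 2,000 per well, rested 5hr at 37 C, then exposed to compounds in DMSO for 24 hr at 37 C. Luciferase activity read by One-Glo luminescence after 30 min at room temperature.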

In assay [19] the target is Nuclear receptor subfamily 1 group I member 2 (Homo sapiens) (UniProt O75469). Briefly: CYP3A4 induction through human pregnane X receptor (PXR) by small molecules, qHTS assay (AID 1346984). Further: nearly all actives have a fitted effect of over 40% in size. The method, boiled down: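 DPX-2 HepG2 cells carrying a PXR response element and CYP3A4-promoter luciferase construct, treated with compounds 24 hr at 37C. Then P450-Glo CYP3A4 Luciferin-IPA substrate (3uM final) for 3 hr at 37C, One-Glo added, luminescence read.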

The target is the same in assay [20]. In words: Human pregnane X receptor (PXR) activation by small molecules, qHTS assay (AID 1346985). Further: nearly all actives have a fitted effect of over 40% in size. The procedure, abridged:
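DPX-2 cells (HepG2 co-transfected with a PXR response element and a CYP3A4-promoter luciferase construct) were seeded at 2,000 per well, rested 5 hr at 37C, then exposed to DMSO-dissolved compounds for 24 hr. Activation was read as luciferase luminescence.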
On the % scale 0 is the no-effect control and ±100 the full control effect.

Chain of Progesterone receptor (Homo sapiens) (P06401 whole entry, looked up): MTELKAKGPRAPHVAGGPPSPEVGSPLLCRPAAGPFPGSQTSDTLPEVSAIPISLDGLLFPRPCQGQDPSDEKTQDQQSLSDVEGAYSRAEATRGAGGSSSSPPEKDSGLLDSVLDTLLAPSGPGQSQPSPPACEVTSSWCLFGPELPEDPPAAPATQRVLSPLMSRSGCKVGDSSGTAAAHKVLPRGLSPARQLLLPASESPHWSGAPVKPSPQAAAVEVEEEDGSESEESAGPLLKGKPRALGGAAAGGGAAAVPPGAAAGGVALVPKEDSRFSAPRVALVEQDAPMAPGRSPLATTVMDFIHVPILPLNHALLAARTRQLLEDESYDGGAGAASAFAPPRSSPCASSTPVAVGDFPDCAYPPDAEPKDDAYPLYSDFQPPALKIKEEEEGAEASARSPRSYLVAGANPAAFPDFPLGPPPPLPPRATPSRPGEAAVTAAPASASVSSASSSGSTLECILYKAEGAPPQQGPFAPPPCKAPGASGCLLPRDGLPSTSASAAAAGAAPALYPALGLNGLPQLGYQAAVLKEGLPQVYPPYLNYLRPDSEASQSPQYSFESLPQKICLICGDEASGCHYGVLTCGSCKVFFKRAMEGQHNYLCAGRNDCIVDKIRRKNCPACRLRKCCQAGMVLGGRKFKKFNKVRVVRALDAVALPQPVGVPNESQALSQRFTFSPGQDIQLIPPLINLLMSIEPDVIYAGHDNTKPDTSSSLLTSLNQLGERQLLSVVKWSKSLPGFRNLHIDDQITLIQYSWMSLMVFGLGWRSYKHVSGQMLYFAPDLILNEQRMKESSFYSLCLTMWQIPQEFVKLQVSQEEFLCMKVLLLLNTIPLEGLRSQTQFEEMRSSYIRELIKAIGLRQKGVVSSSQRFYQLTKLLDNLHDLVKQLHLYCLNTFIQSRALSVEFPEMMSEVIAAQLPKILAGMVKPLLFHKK
Chain of Thyrotropin-releasing hormone receptor (Homo sapiens) (P34981 whole entry, looked up): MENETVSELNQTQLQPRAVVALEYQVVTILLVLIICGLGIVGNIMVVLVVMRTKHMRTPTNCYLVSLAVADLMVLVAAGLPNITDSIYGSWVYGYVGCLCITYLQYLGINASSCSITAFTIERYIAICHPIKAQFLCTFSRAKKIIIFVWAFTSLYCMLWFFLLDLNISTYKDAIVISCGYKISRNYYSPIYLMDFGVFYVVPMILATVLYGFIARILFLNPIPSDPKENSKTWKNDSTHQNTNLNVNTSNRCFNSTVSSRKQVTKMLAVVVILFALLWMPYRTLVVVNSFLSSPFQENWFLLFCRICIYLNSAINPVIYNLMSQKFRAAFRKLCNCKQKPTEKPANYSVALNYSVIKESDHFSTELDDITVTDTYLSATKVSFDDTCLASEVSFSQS
Chain of Nuclear receptor subfamily 1 group I member 2 (Rattus norvegicus) (Q9R1A7 whole entry, looked up): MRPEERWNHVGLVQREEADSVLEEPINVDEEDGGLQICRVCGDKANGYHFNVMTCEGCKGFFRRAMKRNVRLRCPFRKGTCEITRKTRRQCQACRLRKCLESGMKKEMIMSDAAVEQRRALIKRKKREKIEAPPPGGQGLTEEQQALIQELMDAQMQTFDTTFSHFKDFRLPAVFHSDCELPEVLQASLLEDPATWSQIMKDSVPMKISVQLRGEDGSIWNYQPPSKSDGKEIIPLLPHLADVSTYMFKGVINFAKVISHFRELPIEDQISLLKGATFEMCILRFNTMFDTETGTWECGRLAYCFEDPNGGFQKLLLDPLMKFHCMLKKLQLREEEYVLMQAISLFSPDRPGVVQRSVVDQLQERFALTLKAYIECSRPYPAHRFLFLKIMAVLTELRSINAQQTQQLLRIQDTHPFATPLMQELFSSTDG

With `CC(C)Cc1ccc(C(C)C(=O)O)cc1` (stereo unspecified), the Potency entry in [1], in [2], in assay [3], in assay [4], in assay [5] and in [6] was “inactive” throughout. The Potency entry in assay [8], in assay [9], in assay [10], in assay [11], in assay [13] and in [14] was “inactive” in each case. Also, in [15], the Potency result is “inactive”. The call in assay [7] and in [12] was inactive.

On to `Cc1cnc(NC(=O)C2=C(O)c3ccccc3S(=O)(=O)N2C)s1`, for which the Potency in [1] is 43.4 µM (active) and inactive; in [11], 61.3 µM (active) and inactive. Also, the Potency entry in assay [2], in assay [3], in [4], in [5], in assay [6] and in assay [8] was “inactive” throughout. For the same molecule, the Potency entry in assay [9], in assay [10], in assay [13] and in assay [15] was “inactive” in each case. Further, the call in assay [7] and in assay [12] was inactive.

Take `Cc1c(N(C)C)c(=O)n(-c2ccccc2)n1C`: the Potency entry in assay [1], in assay [2], in [3], in [4], in assay [5] and in assay [16] was “inactive” each time. Moreover, the Potency entry in assay [6], in assay [9], in assay [11], in assay [13] and in assay [15] was “inactive” each time. Further, the molecule was classed as inactive in assay [7] and in assay [12]. For the same molecule, the Potency in [14] was 55.4 µM (active) and inactive.

On to `CC(=O)Oc1ccccc1C(=O)O`, for which the Potency result in [1], in [2], in [3], in [4], in assay [5] and in assay [16] was “inactive” each time. Moreover, the Potency entry in [6], in [9], in [10], in assay [11], in [13] and in assay [14] was “inactive” throughout. Further, in assay [15], the Potency result is “inactive”. Further, the result in assay [7] and in assay [12] was inactive.

Turning to `O=C(O)Cc1cccc2ccccc12`, the Potency entry in [1], in assay [3], in [16], in [6], in assay [8] and in assay [9] was “inactive” each time. Further, the Potency entry in assay [13], in [14], in assay [19] and in assay [20] was “inactive” throughout. Moreover, the Potency entry in assay [2] is “inactive and 1.37 µM (active)”; in assay [5], “inactive and 21.7 µM (active)”; in assay [15], “inactive and 6.33 µM (active)”. In addition, the outcome in assay [7], in [17] and in assay [12] was inactive. Also, the max activation in assay [18] was -6.88% (inactive).

For the molecule `CCCCOCCOCCSC#N`, the Potency result in [1], in assay [4], in [5], in assay [16], in [6] and in [8] was “inactive” in each case. In addition, the Potency entry in assay [9], in assay [10], in [11], in assay [13] and in [15] was “inactive” each time. In addition, the molecule was classed as inactive in [7], in [17] and in [12]. Moreover, the Potency in assay [14] is 32.3 µM (active) and 26.8 µM (active).

On to `C#C[C@]1(O)CC[C@H]2[C@@H]3CCC4=CC(=O)CC[C@@H]4[C@H]3CC[C@@]21CC`, for which the Potency result in [1], in [3], in assay [4], in assay [16], in [6] and in assay [9] was “inactive” in each case. The Potency entry in assay [10], in assay [13], in [19], in assay [20] and in assay [15] was “inactive” each time. In addition, the molecule was classed as inactive in assay [7] and in assay [12]. Besides, the Potency result was “inactive and 54.5 µM (active)” in assay [11]; 8.65 µM (active) and 54.5 µM (active) and 24.3 µM (active) in assay [14]. Moreover, the max activation in assay [18] was -1.1% (inactive).

`C=CC(=O)NC(C)(C)CS(=O)(=O)O`: the Potency result in assay [1], in assay [2], in assay [3], in [4], in assay [5] and in assay [16] was “inactive” throughout. The Potency entry in assay [6], in assay [9], in assay [10], in assay [11], in [13] and in assay [14] was “inactive” each time. For the same molecule, the result in assay [7] and in [12] was inactive. Further, the Potency in [15] was 49.2 µM (active) and inactive.
